In PubChem BioAssay (NCATS):
Inconclusive results are not listed. A number with no mark means an inactive call. Activity calls are given as the source filed them. The call rests on the fitted dose curve; in most records, active means well fitted inhibition curve with a large enough effect; inconclusive means small, poorly fitted or top-dose-only effect; inactive means no such curve, though single readings can be large or run the other way.

Assay: Primary qHTS for small molecule stabilizers of the endoplasmic reticulum resident proteome: Secreted ER Calcium Modulated Protein (SERCaMP) assay (AID 1508630)
Details: SH-SY5Y GLuc-SERCaMP (Gaussia luciferase released on ER calcium loss) secretion, thapsigargin, luminescence; series mostly up to 38.4 µM; activity change, negative = inhibition: at the top concentration
Procedure, shortened: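 The SH-SY5Y reporter protocol was run at 3 concentrations up to 38.3 uM (primary) or 11 concentrations (follow-up): 16 h compound, 100 nM thapsigargin for 4 h, then extracellular luciferase luminescence.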
On the % scale 0 is the no-effect control and ±100 the full control effect.

Compound	activity change, negative = inhibition	Potency
COc1cc(NC(=O)c2ccc(-c3ccc(Cl)cc3)o2)cc(OC)c1	0%	–
CC(C)(C)c1cc(C(=O)O)c(NC(=O)Nc2ccc3[nH]ncc3c2)s1	24.3%	–
C[C@H](NC(=O)c1sccc1OCc1ccc(Cl)cc1)c1ccccc1	0%	–
NC(=O)c1cnc(-c2ccc(C3(N)CCC3)cc2)c(-c2ccccc2)c1	-9.36%	–
CCc1ccc(C=C2SC(=S)NC2=O)cc1	12.5%	–
O=C(CCN1CCN(C(=O)OCc2cc(Cl)cc(Cl)c2)CC1)c1ccc2[nH]c(=O)oc2c1	174%	–
O=C1C[C@@H](c2ccc(O)cc2)Oc2cc(O)cc(O)c21	44.2%	–
CC(C)OC(=O)C(C)(C)Oc1ccc(C(=O)c2ccc(Cl)cc2)cc1	–	inactive
O=c1cc(-c2ccccc2)oc2cc(O)c(O)c(O)c12	–	inactive
O=c1[nH]cnc2c1ncn2[C@H]1CC[C@@H](CO)O1	128%	–
COc1cc2c(cc1OC)CN(CCc1ccc(NC(=O)c3cc(OC)c(OC)cc3NC(=O)c3cnc4ccccc4c3)cc1)CC2	150%	–
O=C(O)c1cc(O)c2c(c1)C(=O)c1cccc(O)c1C2=O	-24.5% [at 76.3 µM]	–
CC1CCC(C(=O)N(c2cc(C#CC(C)(C)C)sc2C(=O)O)C2CCC(O)CC2)CC1 (stereo unspecified)	0%	–
O=c1c(-c2ccc(O)cc2)coc2cc(O)ccc12	–	inactive
O=C(Nc1cccc(Br)c1)c1cccc(S(=O)(=O)N2CCCCCC2)c1	113%	–
Cc1ccc(C(C)(O)c2nc3ccccc3s2)c(C)c1 (stereo unspecified)	266%	–
